This test is described as follows: anti-His antibody binders, primary screen, artefact control for SMM control protein annotation, biochemical, small-molecule microarray, 635 nm fluorescence (AID 1128).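 Also: score merges feature fluorescence with signal-to-noise for each printed compound spot.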 To be noted: anti-His Alexa647 antibody binding, higher = more signal.
In the case of `CC(C)N1C(=O)c2ccccc2[C@](C)(C(=O)NCCCN(C)C)[C@@H]1c1ccc(CO)cc1`, the composite z-score was -0.439.
Then `CC(=O)NCCCC[C@@H]1NC(=O)[C@@H]2C[C@H](C(=O)NCCCCCC[N+](C)(C)C)[C@H](c3cccc(OCCO)c3)N2C1=O`, with 2.89.
Take `CCCCN1CC=CC23O[C@@H]4C=CCCOC(=O)C4[C@H]2C(=O)N(CCCO)[C@@H]3C1=O` (stereo not given in full): the composite z-score is -1.31.
On to `C=CCC(OC(C)=O)[C@@H]1[C@@H](N(Cc2cc3ccccc3o2)C(=O)c2cccc3ccccc23)c2cc(OCCCO)ccc2N1C(=O)Cc1ccc(OC)cc1` (stereo not given in full), for which the composite z-score is 0.305.
Regarding `C=CCN1C(=O)[C@]2(COC(c3ccc(OCCCO)cc3)=N2)Cc2ccccc21`, the composite z-score was found to be 3.08.
`C=C[C@H](C)[C@H](OC(=O)Nc1ccc(OC)cc1)c1ccc(O)c2ccccc12`: the composite z-score is -0.732.
Then `COc1ccccc1CN1C(=O)c2ccccc2[C@](Cc2ccccc2I)(C(=O)NC2CC2)[C@@H]1c1ccc(CO)cc1`, with 1.74; and `C=CC[C@@]1(C(N)=O)N=C(c2ccc(OCCCO)cc2)O[C@@H]1c1ccccc1N=[N+]=[N-]`, with 1.91; and `CCN(CC)c1ccc(N2CC=CC34O[C@@H]5C=CCOC(=O)[C@@H]5[C@H]3C(=O)N(CCCCCO)[C@@H]4C2=O)cc1` (stereo not given in full), with 3.37.
In the case of `COCCOC(=O)N1C(=O)[C@@]2(c3cc(C#CCC(C(=O)OC)C(=O)OC)ccc31)[C@H](c1ccc(OCCO)cc1)N1[C@H](c3ccccc3)[C@H](c3ccccc3)OC(=O)[C@H]1[C@@H]2C(=O)NC[C@H](O)c1ccccc1` it was 1.18.

Source of the values: PubChem BioAssay.
